# According to PubChem BioAssay AID488850 (National Center for Advancing Translational Sciences (NCATS), 2010):
# Inconclusive results are not listed. Active and inactive are the calls of the source. The call rests on the fitted dose curve; in most records, active means well fitted activation curve with a large enough effect; inconclusive means small, poorly fitted or top-dose-only effect; inactive means flat fitted curve, though single readings scatter.
# Target: Lysosomal acid glucosylceramidase (Homo sapiens) (UniProt P04062)
# Test: qHTS Assay for Inhibitors and Activators of N370S glucocerebrosidase as a Potential Chaperone Treatment of Gaucher Disease: Purified N370S Glucocerebrosidase Confirmation for Probe SAR
# Settings: purified N370S GC, 4MU-glucoside fluorescence, 40 min; series mostly up to 57.5 µM; activity change, negative = inhibition: at the top concentration
# Source text: NIH Chemical Genomics Center [NCGC] NIH Molecular Libraries Probe Production Centers Network [MLPCN] MLPCN Grant: MH086442-01 Assay Submitter (PI): Wei Zheng Glucocerebrosidase (GC) catalyzes the hydrolysis of beta-glucocerebroside to glucose and ceramide in lysosomes. Mutations in the glucocerebrosidase gene result in Gaucher disease, an autosomal recessive lysosomal storage disorder. Many of the mutations encountered in patients with Gaucher disease are missense alterations that may cause misfolding, decreased stability and/or mistrafficking of this lysosomal protein. […] These inhibitors include iminosugar analogs and three non-iminosugar inhibitors identified from a previous HTS of 62,000 compounds with the wild type recombinant enzyme. However, the enhancement of enzyme activity by the chaperone action of an enzyme inhibitor must be balanced against the direct inhibition of the enzyme. An enzyme activator could also function as a chaperone by binding to the enzyme and helping to correct its misfolding and mistrafficking. While activators for GC have not yet been identified, they may have better therapeutic potential than inhibitors. Therefore the discovery and development of chemical activators may provide a new strategy for the chaperone therapy. We have optimized a new assay using N370S mutant GC derived from the spleen of a Gaucher patient. […] In addition, the MLPCN compound library has expanded, which increases the chance of finding new and better probes. This assay characterizes compound activity using purified mutant enzyme instead of tissue homogenate. Compound activity differences may be due to the absence of endogenous cofactors found in tissue homogenate.
# NCGC Assay Protocol Summary: This is a fluorogenic enzyme assay with 4-methylumbelliferyl-beta-D-glucopyranoside as the substrate and purified N370S glucocerebrosidase as the enzyme preparation. Upon the hydrolysis of this fluorogenic substrate, the resulting product, […] which can be detected by a standard fluorescence plate reader. Data were normalized to the controls for basal activity (without enzyme) and 100% activity (with enzyme). The AC50 values were determined from concentration-response data modeled with the standard Hill equation. Assay buffer: 50 mM citric acid (titrated with potassium phosphate to pH 5.0), 100 mM potassium chloride, 10 mM sodium chloride, 1 mM magnesium chloride, 0.01% Tween-20. 1536-well assay protocol: (1) Add 2 ul/well of glucocerebrosidase enzyme solution (5 nM final) (2) Add 23 nL compounds in DMSO solution. The final titration was 0.5 nM to 58 uM. (3) Add 2 ul of substrate (1 mM final) (4) Incubate at 37C for 40 min. (5) Add 2 ul stop solution (1M NaOH and 1M Glycine mixture, pH 10) (6) Detect the assay plate in a ViewLux plate reader (PerkinElmer) with Ex=365 nm and Em=440nm. Keywords: Glucocerebrosidase, beta-glucosidase, Gaucher Disease, pharmacological chaperone, chaperone therapy, high throughput screening, glucocerebrosidase inhibitor, MLSMR, MLSCN, NIH Roadmap, qHTS and NCGC
# Chain of Lysosomal acid glucosylceramidase (Homo sapiens) (P04062 whole entry N409S): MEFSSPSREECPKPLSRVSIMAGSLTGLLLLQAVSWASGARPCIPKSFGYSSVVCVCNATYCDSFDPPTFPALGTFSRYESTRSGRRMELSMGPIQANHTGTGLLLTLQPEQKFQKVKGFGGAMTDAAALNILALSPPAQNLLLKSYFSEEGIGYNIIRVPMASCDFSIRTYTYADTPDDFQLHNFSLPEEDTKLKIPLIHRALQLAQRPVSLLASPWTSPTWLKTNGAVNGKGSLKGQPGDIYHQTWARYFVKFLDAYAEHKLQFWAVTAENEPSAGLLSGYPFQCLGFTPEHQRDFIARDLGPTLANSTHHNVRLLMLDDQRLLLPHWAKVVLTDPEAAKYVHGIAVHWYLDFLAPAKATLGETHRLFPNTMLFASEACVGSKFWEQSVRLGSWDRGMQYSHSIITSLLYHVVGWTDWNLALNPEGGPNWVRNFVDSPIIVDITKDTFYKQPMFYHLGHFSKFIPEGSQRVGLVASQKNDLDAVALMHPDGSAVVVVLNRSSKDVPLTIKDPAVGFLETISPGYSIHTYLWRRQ
SMILES,"activity change, negative = inhibition",Potency
CNC(=O)c1cnn2c(C)cc(C)nc12,-2.25% (inactive),
Cc1cc(C)n2ncc(C(=O)NCc3ccco3)c2n1,,20.6 µM (active)
Cc1ccc(NC(=O)c2cnn3c(C)cc(C)nc23)cc1,,16.3 µM (active)
Cc1cc(C)n2ncc(C(=O)Nc3ccccc3C)c2n1,,13 µM (active)
Cc1cc(C)n2ncc(C(=O)NC3CCC(C(C)(C)C)CC3)c2n1 (stereo unspecified),,7.3 µM (active)
Cc1cc(C)n2ncc(C(=O)Nc3ccncc3)c2n1,10.5% (inactive),
COc1ccc(NC(=O)c2cnn3c(C)cc(C)nc23)cc1Cl,,25.9 µM (active)
O=C(Nc1ccccc1Sc1ccccc1)c1cnn2c1NC(=C1CC1)C=C2C(F)F,,16.3 µM (active)
CC(=O)Nc1ccccc1NC(=O)c1cnn2c(C)cc(C)nc12,9.29% (inactive),
Cc1cc(C)n2ncc(C(=O)N3CCCC3)c2n1,-9.05% (inactive),
Cc1cc(C)n2ncc(C(=O)Nc3ccc(S(C)(=O)=O)cc3)c2n1,9.34% (inactive),
O=C(Nc1cnn(Cc2ccc(F)cc2)c1)c1cnn2c(C(F)F)cc(-c3ccccc3)nc12,,10.3 µM (active)
Cc1cc(C)n2ncc(C(=O)NCc3ccccc3)c2n1,,13 µM (active)
COc1ccc(NC(=O)c2cnn3c(C)cc(C)nc23)cc1,,14.6 µM (active)
Cc1cc(C)n2ncc(C(=O)Nc3cccc(C#N)c3)c2n1,0.235% [at 19 µM] (inactive),
Cc1cc(C)n2ncc(C(=O)Nc3ccc(Br)cc3)c2n1,,16.3 µM (active)

SMILES,"activity change, negative = inhibition",Potency
CCc1ccc(NC(=O)c2cnn3c(C)cc(C)nc23)cc1,,16.3 µM (active)
Cc1cccc(NC(=O)c2cnn3c(C)cc(C)nc23)c1,,18.3 µM (active)
Cc1cc(C)n2ncc(C(=O)Nc3ccc4c(c3)OCCO4)c2n1,,16.3 µM (active)
Cc1cc(C)n2ncc(C(=O)NC3CCCCC3)c2n1,,11.6 µM (active)
Cc1cc(C)n2ncc(C(=O)Nc3ccc4c(c3)CCC4)c2n1,,11.6 µM (active)
Cc1cc(C)n2ncc(C(=O)Nc3ccc4c(c3)OCO4)c2n1,,5.17 µM (active)
Cc1cc(C)n2ncc(C(=O)Nc3ccc(C(F)(F)F)cc3)c2n1,,13 µM (active)
COc1ccc(NC(=O)c2cnn3c(C)cc(C)nc23)cc1F,,5.8 µM (active)
CC(=O)c1cccc(NC(=O)c2cnn3c(C)cc(C)nc23)c1,,20.6 µM (active)
Cc1cc(C)n2ncc(C(=O)Nc3cccc(C(F)(F)F)c3)c2n1,,20.6 µM (active)
C#Cc1ccc(NC(=O)c2cnn3c(C)cc(C)nc23)cc1,,6.51 µM (active)
Cc1cc(C)n2ncc(C(=O)Nc3ccccc3)c2n1,,9.19 µM (active)
CC(=O)c1ccc(NC(=O)c2cnn3c(C)cc(C)nc23)cc1,19.5% (inactive),
Cc1ccc(NC(=O)c2cnn3c(C)cc(C)nc23)c(C)c1,,23.1 µM (active)
Cc1cc(C)n2ncc(C(=O)Nc3ccc(C)c(C)c3)c2n1,,7.3 µM (active)
